Test results taken from PubChem BioAssay.
The source made the active and inactive calls. The rule behind the calls is not given here.

target: Pantothenate synthetase (Mycobacterium tuberculosis (strain ATCC 25618 / H37Rv)) (UniProt P9WIL5); experiment: Coupled enzyme confirmation of inhibitors against recombinant Mtb PanC (AID 375); conditions: coupled enzyme assay; at 10 µM, stronger effect = higher value;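 note: 0% = full reaction with vehicle and 100% = no enzyme background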
Sequence (P9WIL5 whole entry, looked up): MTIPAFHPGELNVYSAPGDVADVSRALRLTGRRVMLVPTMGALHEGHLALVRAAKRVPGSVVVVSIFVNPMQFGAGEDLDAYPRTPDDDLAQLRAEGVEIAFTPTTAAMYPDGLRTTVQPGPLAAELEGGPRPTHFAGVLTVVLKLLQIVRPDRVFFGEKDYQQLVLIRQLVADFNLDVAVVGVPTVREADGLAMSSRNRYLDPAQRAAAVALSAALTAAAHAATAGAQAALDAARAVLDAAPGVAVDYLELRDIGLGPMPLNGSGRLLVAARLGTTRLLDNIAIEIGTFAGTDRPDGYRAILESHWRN

**Q.** How did the inhibition turn out when `O=C(Nc1ccc2oc(Cc3ccc(Cl)cc3)nc2c1)c1cccnc1` was run?
**A.** The inhibition was 0% (inactive).

**Q.** `CC(Sc1nnnn1C)C(=O)Nc1ccc(Oc2ccccc2)cc1` (stereo not given) was tested. Which inhibition did it give?
**A.** The inhibition was 0% (inactive).

**Q.** `Cc1nc2ccccn2c1/C(O)=C1\C(=O)C(=O)N(CCCN(C)C)C1c1ccc(F)cc1` (stereo not given) was tested. Which inhibition did it give?
**A.** The inhibition was 4% (inactive).

**Q.** For `CCc1ccc(C2CC(c3cccc(OC)c3)n3nc(N)nc3N2)cc1` (stereo not given), which inhibition is on record?
**A.** Its inhibition is 3% (inactive).

**Q.** `Cc1ccc(NC(=O)C2CCCN(S(=O)(=O)c3cnc[nH]3)C2)cc1F` (stereo not given) was tested. Which inhibition did it give?
**A.** Its inhibition is 0% (inactive).

**Q.** Which inhibition does the source give for `COCCN1C(=O)c2oc3c(C)cc(C)cc3c(=O)c2C1c1cccc(O)c1` (stereo not given) here?
**A.** Its inhibition is 5% (inactive).

**Q.** Which inhibition does the source give for `Cc1ccc(S(=O)(=O)NCC(=O)N(CC(=O)NCc2ccccc2)CC2CCCO2)cc1` (stereo not given) here?
**A.** The inhibition was 2% (inactive).

**Q.** With `COc1ccc(Cn2c(=O)[nH]c3cc(C(=O)NCCCN4CCCC4)ccc3c2=O)cc1` as the compound, how does the inhibition read?
**A.** The inhibition was 5% (inactive).

**Q.** `COc1ccc(S(=O)(=O)Nc2ccccc2OC)cc1C` was tested. Which inhibition did it give?
**A.** Its inhibition is 2% (inactive).

**Q.** For `Cc1nc(SCC(=O)CC(=O)OC(C)C)c(C#N)c(C)c1C`, which inhibition is on record?
**A.** The inhibition was 0% (inactive).

**Q.** For `O=C(COc1nnc2ccccn12)N1CCN(S(=O)(=O)c2ccccc2)CC1`, which inhibition is on record?
**A.** The inhibition was 1% (inactive).

**Q.** Which inhibition does the source give for `CC(C)c1ccc(S(=O)(=O)N2CCN(CCC(=O)Nc3ccc(N(C)C)cc3)CC2)cc1` here?
**A.** The inhibition was 5% (inactive).

**Q.** Which inhibition does the source give for `Cc1ccc(Cn2c(SCC(C)C)nc3c2c(=O)n(C)c(=O)n3C)cc1` here?
**A.** Its inhibition is 3% (inactive).

**Q.** For `O=C(CSC1=NCCS1)NCc1ccco1`, which inhibition is on record?
**A.** The inhibition was 0% (inactive).

**Q.** How did the inhibition turn out when `Cc1ccc(S(=O)(=O)N2CCOCC2)cc1C(=O)OCC(=O)N1CCc2ccccc2C1` was run?
**A.** Its inhibition is 0% (inactive).

**Q.** How did the inhibition turn out when `CC(=O)Nc1nc(=S)ss1` was run?
**A.** The inhibition was 6% (inactive).

**Q.** How did the inhibition turn out when `COc1cccc(-c2nc(CS(=O)CC(=O)NCCCOC(C)C)c(C)o2)c1` (stereo not given) was run?
**A.** Its inhibition is 2% (inactive).

**Q.** Which inhibition does the source give for `COc1ccc(C(CNC(=O)CN2C(=O)NC3(CC(C)CC(C)(C)C3)C2=O)N2CCOCC2)cc1` (stereo not given) here?
**A.** The inhibition was 4% (inactive).

**Q.** For `C=CCc1ccccc1OCC(O)CNC(C)C` (stereo not given), which inhibition is on record?
**A.** Its inhibition is 8% (inactive).

**Q.** With `CCOC(=O)/N=C(/NC(=O)Nc1ccc(C(=O)OCC)cc1)OC` as the compound, how does the inhibition read?
**A.** The inhibition was 0% (inactive).

**Q.** For `CCCCn1c(SCC(=O)NCc2ccccc2)nc2ccc(N3CCOCC3)cc2c1=O`, which inhibition is on record?
**A.** The inhibition was 0% (inactive).

**Q.** Which inhibition does the source give for `COCCOc1nc2ccccc2nc1C` here?
**A.** The inhibition was 0% (inactive).

**Q.** `CC1CN(c2c3c(nc4ncnn24)CCCC3)CC(C)O1` (stereo not given) was tested. Which inhibition did it give?
**A.** Its inhibition is 2% (inactive).

**Q.** For `CN(C)S(=O)(=O)NC(c1ccccc1)c1ccccc1`, which inhibition is on record?
**A.** Its inhibition is 4% (inactive).

**Q.** With `COc1ccccc1C1(CC(=O)N2CCOCC2)CCOC(C(C)C)C1` (stereo not given) as the compound, how does the inhibition read?
**A.** The inhibition was 2% (inactive).

**Q.** `CC1(C)OC(=O)C(=CNC(CCC(N)=O)C(=O)O)C(=O)O1` (stereo not given) was tested. Which inhibition did it give?
**A.** The inhibition was 3% (inactive).

**Q.** Which inhibition does the source give for `COc1cccc2cc(C(=O)N3CCN(c4ccc(C)cc4C)CC3)c(=O)oc12` here?
**A.** The inhibition was 0% (inactive).

**Q.** How did the inhibition turn out when `Oc1c(Cl)cc(Cl)c2c1NCCC2` was run?
**A.** The inhibition was 1% (inactive).

**Q.** For `O=C(CN(CC1CCCO1)C(=O)CCC(=O)Nc1ccccn1)NCC1CCCO1` (stereo not given), which inhibition is on record?
**A.** Its inhibition is 8% (inactive).

**Q.** For `NC1=NC(c2ccc(Br)cc2)n2c(nc3ccccc32)N1` (stereo not given), which inhibition is on record?
**A.** The inhibition was 0% (inactive).

**Q.** With `O=C(NC1CCS(=O)(=O)C1)c1c(NC(=O)C2COc3ccccc3O2)sc2c1CCCC2` (stereo not given) as the compound, how does the inhibition read?
**A.** The inhibition was 0% (inactive).

**Q.** For `COCc1cc(C)nc(Nc2ccc(C)cc2C)c1C#N`, which inhibition is on record?
**A.** The inhibition was 0% (inactive).

**Q.** `O=C(Nc1nc(-c2cccs2)cs1)c1cccc(S(=O)(=O)N2CCCCC2)c1` was tested. Which inhibition did it give?
**A.** Its inhibition is 0% (inactive).

**Q.** How did the inhibition turn out when `O=C(COc1ccc(Cl)cc1)Nc1nc(-c2cccs2)cs1` was run?
**A.** The inhibition was 1% (inactive).

**Q.** For `CCOC(=O)CNC(=O)CSc1nnnn1-c1cc(C)ccc1C`, which inhibition is on record?
**A.** The inhibition was 10% (inactive).

**Q.** Which inhibition does the source give for `Cc1cc(S(=O)(=O)N2CCN(c3ncccn3)CC2)ccc1-n1cnnn1` here?
**A.** The inhibition was 1% (inactive).

**Q.** With `O=C(CN1C(=O)CC(c2ccccc2)=Nc2ccccc21)NCc1ccco1` as the compound, how does the inhibition read?
**A.** The inhibition was 0% (inactive).

**Q.** For `O=c1[nH]c(=O)n([C@H]2C[C@H](O)[C@@H](CO)O2)cc1F`, which inhibition is on record?
**A.** Its inhibition is 0% (inactive).

**Q.** `O=C(Nc1cccc(F)c1)c1cccc(S(=O)(=O)N2CCOCC2)c1` was tested. Which inhibition did it give?
**A.** The inhibition was 0% (inactive).

**Q.** How did the inhibition turn out when `CCCCOc1ccc(NC(=O)Cn2c(=O)ccc3c(C)cc(C)nc32)cc1` was run?
**A.** Its inhibition is 3% (inactive).
